The full ranking holds about 33,000 sequences; the median of “E-score (-0.5 to 0.5)” is about -0.0014, and the highest 2% start at about 0.25. The sample as a whole holds a higher share of the highest values than the screen did.
Biological target: T1, Cad1 (UniProt P24813)
T1 sequence: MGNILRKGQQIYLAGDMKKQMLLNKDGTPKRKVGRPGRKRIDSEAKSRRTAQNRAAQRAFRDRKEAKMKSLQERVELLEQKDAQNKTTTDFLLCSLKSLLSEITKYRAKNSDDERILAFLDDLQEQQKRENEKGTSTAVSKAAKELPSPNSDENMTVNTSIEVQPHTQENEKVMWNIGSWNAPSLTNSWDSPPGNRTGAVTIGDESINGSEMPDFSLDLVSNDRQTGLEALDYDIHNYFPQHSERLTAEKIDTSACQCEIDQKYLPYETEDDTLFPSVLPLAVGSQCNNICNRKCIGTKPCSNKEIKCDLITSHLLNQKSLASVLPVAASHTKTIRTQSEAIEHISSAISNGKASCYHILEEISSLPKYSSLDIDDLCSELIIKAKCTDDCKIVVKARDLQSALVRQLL
Experiment: PBM E-score (8-mer binding enrichment) (E-score (-0.5 to 0.5)); higher = stronger / more preferred TF binding
Settings: protein concentration: 100 nM; construct: GST-full length
Summary of the method: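 E-scores (a modified Wilcoxon-Mann-Whitney statistic) were assigned by the Universal PBM Analysis Suite to every ungapped eight-base word pooled with its reverse complement. The input came from universal all-10-mer Agilent arrays made double-stranded by primer extension and probed with GST-tagged yeast transcription factors at about 100-200 nM. Fluorescent anti-GST detected bound protein, and masliner normalised the scans.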

Row | Sequence | PBM E-score
1 | AGCATCCA | -0.168
2 | AATATGTG | 0.251
3 | CACATATA | 0.0867
4 | ACCAAAAT | 0.0849
5 | AACTTGAT | 0.268
6 | CGGGTTTC | 0.179
7 | ATGATATG | 0.29
8 | AGAAATTA | 0.296
9 | ACGAAAAC | 0.259
10 | CTGTGACA | 0.209
11 | CTGCTGTC | -0.0811
12 | CCAGGGCG | -0.18
13 | AATAAGCA | 0.343
14 | GTAATCCA | 0.277
15 | AATTGATC | -0.0161
16 | CACTGTAA | 0.00669
17 | AGAATTCG | 0.051
18 | CTGACAAC | 0.0707
19 | CTTAGTCA | 0.38
20 | CCGGAAAA | 0.215
21 | ACACGCCC | -0.0578
22 | TACTACTA | 0.157
23 | AATAATCA | 0.218
24 | AAGCGCTA | 0.107

Row | Sequence | PBM E-score
25 | GACCGGGC | -0.104
26 | AATTGATG | 0.251
27 | GTTGCTTA | 0.261
28 | ATCGTGCA | 0.166
29 | GAGCCCAC | -0.1
30 | AGTTTGTG | -0.0199
31 | CGCGCTAG | 0.238
32 | GGCTATTA | 0.175
33 | CGAACCGC | -0.0247
34 | TCAACGAA | 0.0907
35 | GGCCTCAC | 0.0157
36 | TAGAGTCA | -0.321
37 | GCATAAGA | 0.108
38 | AGCTAGCA | -0.0255
39 | AAATAGTC | -0.0981
40 | GATGACAA | 0.304
41 | CCTGCTAA | -0.128
42 | CAAGCTTG | -0.294
43 | ACATATAT | 0.155
44 | GTTATTAA | 0.291
45 | GCGTAATA | 0.142
46 | GACCCGGC | -0.0968
47 | AGCTCCGG | -0.115
48 | AGACGCCT | -0.1

Row | Sequence | PBM E-score
49 | CAGAAGAC | 0.0287
50 | AAATCCTC | -0.0802
51 | CCAAATAC | 0.013
52 | ACTGATTG | 0.0651
53 | CGAGCGAC | 0.0243
54 | GCGGCCGC | 0.175
55 | CTCAGCAC | 0.0326
56 | CGCGCGGC | 0.261
57 | CATCGATA | 0.149
58 | CCAGGAAG | -0.131
59 | AAGTTGGG | -0.0322
60 | ACATACGA | 0.117
61 | CGGGTTTA | -0.0209
62 | ACCAATAT | 0.306
63 | ACTAATTA | 0.377
64 | AACATAAG | 0.261
65 | ATATTAGA | 0.197
66 | ATTTGTCC | 0.253
67 | GGAGCGCC | -0.252
68 | ATGTGGCC | -0.0491
69 | ATGTAACG | 0.257
70 | GGCTCCAC | -0.182
71 | GCTAGTCA | -0.0828
72 | CAGCAATA | 0.188

Row | Sequence | PBM E-score
73 | GACTTATA | 0.214
74 | ACATTTAA | 0.253
75 | ATTTAGGA | 0.0482
76 | AGTCGCGA | 0.285
77 | CGATCACA | 0.204
78 | GGAGATCA | -0.0337
79 | CAAGAACA | 0.0216
80 | CTCATGGC | -0.0384
81 | TAGCGCAA | 0.207
82 | AAGCGCTC | 0.0197
83 | GTGCTCTA | -0.119
84 | AACCAAGC | 0.03
85 | AGACTTGA | -0.0266
86 | AAATAGTT | 0.129
87 | CAATTCCA | -0.0425
88 | CTAATATA | 0.239
89 | GACATTAA | 0.124
90 | ATAATTTC | 0.154
91 | ACCAAAAC | -0.0311
92 | AGAGCGAG | -0.0569
93 | GTCTACGA | -0.0725
94 | GGTAGTCA | -0.206
95 | GCAAGAAC | 0.0479

Source: the supplement of paper PMC3334620
